Bioassay records deposited in PubChem BioAssay by National Center for Advancing Translational Sciences (NCATS).
KCNH2 WT inh – inhibitors of human wildtype KCNH2 potassium channel; Q12809; U2OS, BacMam KCNH2, thallium flux FluxOr; stronger effect = lower value; activity change, % at 1.84 µM; 340,000 compounds, 0.37% hits; AID 720551;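 active = maximum activity change below -70%; inconclusive = maximum activity change between -70% and -50%; inactive = maximum activity change above -50%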; also: % is scaled to controls: 0 for no effect and ±100 for the full control effect
Target sequence (Q12809 whole entry, looked up): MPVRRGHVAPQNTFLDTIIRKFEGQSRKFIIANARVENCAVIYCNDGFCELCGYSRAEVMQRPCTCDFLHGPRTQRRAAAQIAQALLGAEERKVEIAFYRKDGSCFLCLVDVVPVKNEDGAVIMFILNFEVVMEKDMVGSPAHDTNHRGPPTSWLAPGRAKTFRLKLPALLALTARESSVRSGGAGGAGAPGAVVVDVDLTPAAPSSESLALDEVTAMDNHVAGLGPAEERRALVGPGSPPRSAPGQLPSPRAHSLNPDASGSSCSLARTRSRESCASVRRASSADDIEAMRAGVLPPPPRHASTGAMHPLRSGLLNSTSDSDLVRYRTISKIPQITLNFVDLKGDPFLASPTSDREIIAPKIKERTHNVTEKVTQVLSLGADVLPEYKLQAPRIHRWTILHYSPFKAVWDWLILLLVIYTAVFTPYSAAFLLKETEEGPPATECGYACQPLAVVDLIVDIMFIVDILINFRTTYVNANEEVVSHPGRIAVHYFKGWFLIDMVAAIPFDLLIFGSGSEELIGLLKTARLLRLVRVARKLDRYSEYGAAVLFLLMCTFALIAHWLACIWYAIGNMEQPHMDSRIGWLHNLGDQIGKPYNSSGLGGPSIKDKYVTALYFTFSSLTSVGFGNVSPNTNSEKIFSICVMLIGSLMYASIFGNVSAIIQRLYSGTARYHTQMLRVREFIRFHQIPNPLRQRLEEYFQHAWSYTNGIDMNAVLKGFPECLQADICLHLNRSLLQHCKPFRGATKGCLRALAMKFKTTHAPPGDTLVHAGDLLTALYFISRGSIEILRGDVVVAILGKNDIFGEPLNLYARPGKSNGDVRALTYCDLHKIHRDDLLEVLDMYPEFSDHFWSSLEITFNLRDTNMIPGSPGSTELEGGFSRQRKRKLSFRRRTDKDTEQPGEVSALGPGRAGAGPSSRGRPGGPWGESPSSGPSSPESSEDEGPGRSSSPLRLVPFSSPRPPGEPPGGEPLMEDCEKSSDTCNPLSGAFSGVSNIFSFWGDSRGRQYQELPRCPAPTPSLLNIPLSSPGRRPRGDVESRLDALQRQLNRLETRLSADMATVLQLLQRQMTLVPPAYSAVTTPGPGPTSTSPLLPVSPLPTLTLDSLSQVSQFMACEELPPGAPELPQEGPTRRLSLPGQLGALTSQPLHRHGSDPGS
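U2OS cells transduced with wild-type KCNH2 virus are loaded with FluxOr dye for 45 min, and thallium flux is measured in kinetic reads before and after stimulation buffer. Rate constants are normalized to DMSO controls.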
KB-3-1 tox – kills parental KB-3-1 adenocarcinoma cells; KB-3-1 viability, CellTiter-Glo ATP luminescence, 72 h; Potency, µM (doses to about 46.1 µM), most hits filed as cytotoxic; AID 1347075; 400,000 compounds, 1.4% hits; also: potency is read from the fitted curve at half-maximal effect; % is scaled to controls: 0 for no effect and ±100 for the full control effect; nearly all actives have a fitted effect of over 60% in size
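Parental KB-3-1 adenocarcinoma cells in phenol-red-free DMEM with 10% FBS were pin-treated with compounds at several concentrations, incubated 72 h at 37 °C, and viability read by CellTiter-Glo luminescence; concentration-effect curves were fitted after normalization.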
SW480 rereplic – induces DNA re-replication in SW480 colon adenocarcinoma cells | SW480 DNA re-replication, Hoechst DNA content imaging, 48 h | Potency, µM (highest dose often 46.1 µM), without a hit: top-dose re-replication activation, most hits filed as activators | 340,000 compounds, 1.8% hits | AID 624297; also: potency is read from the fitted curve at half-maximal effect; % of control where 0% means no effect; nearly all actives have a fitted effect of over 55% in size
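Image-based DNA-content assay: after two days of treatment, nuclei were labelled with the DNA dye Hoechst and imaged, and hits were compounds raising the count of nuclei showing high fluorescence intensity.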
MCF10A rereplic – inducers of DNA re-replication in MCF 10A breast cells; MCF 10A DNA re-replication, Hoechst nuclear intensity, 48 h; Potency, µM (top dose mostly 46.1 µM), for inactives: at the highest dose activity, positive = re-replication, hits mostly activators; 350,000 compounds, 2.9% hits; AID 624296; also: potency is read from the fitted curve at half-maximal effect; % of control where 0% means no effect; nearly all actives have a fitted effect of over 50% in size
KCNH2 3.1 block – inhibitors of human KCNH2 3.1 potassium channel isoform | activity change, % (tested at about 1.8 µM) | AID 720553 | U2OS KCNH2 3.1, thallium flux FluxOr; stronger effect = lower value | 340,000 compounds, 0.95% hits;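 active = maximum activity change below -70%; inconclusive = maximum activity change from -70% to -50%; inactive = maximum activity change above -50%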;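 also: thallium influx rate constant from kinetic fluorescence after stimulation buffer; % is scaled to controls: 0 for no effect and ±100 for the full control effect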
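Steps: virus added to U2OS suspension (4 h, RT, dark); medium with 10% FBS added, cells plated, 37 C overnight; FluxOr/Red40 loading buffer 45 min RT; stimulation buffer, 2 min kinetic read; rate constant normalized.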
KB-V1 MDR tox – KB-V1 MDR subline cytotoxicity. 400,000 compounds, 3.4% hits. Potency, µM (top dose mostly 46.1 µM), actives largely listed as cytotoxic. AID 1347076. KB-V1 MDR cells viability, CellTiter-Glo, 72 h; also: potency is read from the fitted curve at half-maximal effect; % is scaled to controls: 0 for no effect and ±100 for the full control effect; nearly all actives have a fitted effect of over 60% in size
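Cytotoxicity toward P-gp-expressing KB-V1 cells was determined as loss of CellTiter-Glo luminescence after 72 h at 37 degrees C. Compounds were tested in quantitative HTS format across a concentration range, with curves fitted to normalized data.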
Active calls of the source: *; i = inactive; u = inconclusive; x = not tested or not shown. This is a sample that favours compounds with a hit; in the whole collection about 7.6% have one here. Unless noted, calls follow the shape of the dose curve; as a rule, active = well fitted curve in the direction sought with a large enough effect; inconclusive = small, poorly fitted or top-dose-only effect, or another doubt; inactive = no such curve, though single readings can be large; an effect the other way counts as inactive or inconclusive.

SMILES	KCNH2 WT inh	KB-3-1 tox	SW480 rereplic	MCF10A rereplic	KCNH2 3.1 block	KB-V1 MDR tox
Cc1ccc(-c2nn3c(C)nnc3s2)cc1NC(=O)c1ccc(-c2ccc(Cl)cc2Cl)o1	-16.6	20.6µM*	17.9%	7.31µM*	19.0	u
COc1ccc(C[C@@H]2OC3(C=CC(=O)C=C3)O[C@H]2Cc2ccc(OC)cc2)cc1	-7.6	2.31µM*	0.92µM*	0.731µM*	-40.8	u
CC(OC(=O)/C(C#N)=C/c1ccc(N(C)C)cc1)C(=O)N(C)c1ccccc1 (stereo unspecified)	-5.3	i	4.5%	u	-48.7	18.4µM*
CN(C(=O)c1oc(=O)c2ccccc2c1-c1ccccc1)c1cccc(Cl)c1	x	i	x	x	x	i
Cc1ccc(C#N)c(SCc2nnc(-c3ccc(Cl)cc3)o2)n1	-17.1	i	2.31µM*	0.731µM*	-15.4	11.6µM*
O=c1c2[nH]c3ccccc3c2ncn1CCC1=CCCCC1	-3.3	i	0.1%	7.0%	14.7	i
Cc1ccc(C)c(NC(=O)CS(=O)(=O)c2cccc3nsnc23)c1	19.7	i	15.0%	23.7%	2.4	i
NC(=O)C1CCN(Cc2nc3cc(Cl)ccc3c(=O)[nH]2)CC1	-14.4	u	-0.2%	20.6µM*	11.3	i
CCCCn1nc(NC(=O)CC(C)C)c2cc3cc(OC)ccc3nc21	12.3	i	11.6µM*	14.6µM*	5.9	i
CN(CC(=O)Nc1ccc(Cl)c(C(F)(F)F)c1)C(=O)c1ccc(S(=O)(=O)N2CCOCC2)cc1	3.9	8.2µM*	u	5.8µM*	0.6	u
CC(C)N(c1ccccc1)c1ccc(NC(=S)NCCN(C)C)cc1	1.3	u	u	u	-17.5	i
CCOc1ccc2nc(NCCNC(=O)Nc3cccc(C)c3)c(C#N)cc2c1	-4.4	u	9.2µM*	u	-11.3	u
CC(C)n1c(O)c(N=NC(=O)Cn2ccc(C(F)(F)F)n2)c2ccccc21	9.0	u	-29.6%	u	17.8	8.2µM*
CCOC(=O)/C=C/C(=O)OCC(=O)Nc1ccc(Cl)cn1	-4.8	i	1.5%	20.6µM*	3.3	i
O=C(NCCc1ccccc1Cl)c1ccc2nc3ccccc3c(=O)n2c1	x	u	22.6%	u	-13.8	i
CCOc1ccc(/C=N/n2c(C3CCCCC3)n[nH]c2=S)cc1	-11.3	i	-15.4%	10.3µM*	10.2	i
Cc1cc(F)ccc1NC(=O)CCS(=O)(=O)c1cc2c3c(c1)CCN3C(=O)CC2	x	i	x	x	x	u
Cc1[nH]nc(N=CC2=C(O)CC(c3ccco3)CC2=O)c1-c1ccc(Cl)cc1 (stereo unspecified)	7.6	i	-0.7%	18.1%	-2.8	16.4µM*
COc1ccc(CNc2ncnc3c2[nH]c2ccccc23)cc1	2.7	i	96.9%	u	-25.1	13µM*
Cn1c2c(c(=O)n(C)c1=O)C(C(F)(F)F)(C(F)(F)F)N=C(c1ccc(Cl)cc1)N2	-0.8	2.31µM*	13.4%	u	-4.5	2.31µM*
COc1ccc(N/N=C(/C(C)=O)N2CCCc3ccccc32)cc1	0.8	20.6µM*	-10.2%	16.4%	0.8	i
O=C(N/N=C\c1ccc(Cl)s1)c1ccc(Cn2cccn2)o1	-4.0	u	0.4%	1.9%	-17.0	i
COCCCN=C1NN=C(c2cc(C)n(Cc3ccccc3Cl)c2C)CS1	2.4	1.3µM*	0.651µM*	u	-5.5	1.46µM*
O=C1C2C3c4ccccc4C(Br)(c4ccccc43)C2C(=O)N1c1ccccc1O (stereo unspecified)	-0.2	i	18.4µM*	-6.9%	7.4	i
C=CCn1c(-c2cccn(Cc3ccc(Cl)cc3Cl)c2=O)n[nH]c1=S	-1.2	u	20.1%	0.1%	-2.5	14.6µM*
SMILES	KCNH2 WT inh	KB-3-1 tox	SW480 rereplic	MCF10A rereplic	KCNH2 3.1 block	KB-V1 MDR tox
O=C(O)CCSc1nnc(SCC(=O)NC2CCS(=O)(=O)C2)s1 (stereo unspecified)	4.3	i	-3.1%	-1.5%	4.9	i
Cc1ccc(-c2nnc(Sc3nc4ccccc4o3)c3ccccc23)cc1	-8.3	i	u	8.2µM*	0.1	i
O=C(Nc1ccccc1)c1nnn(Cc2ccccc2)c1NC(=O)C(F)(F)F	1.5	i	-5.2%	u	9.2	i
NC(=O)C1CCCN(C(=O)c2ccc(NC(=O)c3cccs3)cc2)C1 (stereo unspecified)	12.5	i	-1.9%	-3.8%	12.7	i
Cc1cccc(C)c1NC(=O)CN(C)C(C)C(=O)Nc1ccccc1-c1ccccc1 (stereo unspecified)	-6.0	i	-6.2%	5.3%	-18.2	i
O=C(N/N=C/C1=Cc2ccccc2OC1)c1ccncc1	-22.4	i	18.4µM*	u	5.1	i
O=C(Cn1ccc(C(F)(F)F)n1)N=Nc1c(O)[nH]c2ccccc12	-5.0	i	2.2%	-0.4%	3.4	i
COc1ccc(OCCCC(=O)N2CCN(S(=O)(=O)c3cccc(F)c3)CC2)cc1	0.4	i	u	-18.3%	-18.8	u
O=C(NC(=O)c1cccc(F)c1)OC[C@@H]1CCCN2CCCC[C@H]12	22.9	u	-11.8%	0.7%	-5.9	u
COc1ccc(NC(=O)N(Cc2cc3cc(C)ccc3[nH]c2=O)CC2CCCO2)cc1 (stereo unspecified)	-13.7	i	u	u	-41.0	i
Cn1c(O)c(/C=N/NC(=O)c2cc3ccccc3cc2O)c2ccccc21	-15.3	u	u	20.6µM*	5.9	i
Clc1cccc(Cl)c1COn1nnc2ccccc21	-1.5	i	u	u	-1.9	u
CCC(=O)c1ccc(/C=C/c2nc3ccccc3n2C)o1	-3.7	i	18.4µM*	8.2µM*	4.1	i
Cc1cc(C)c(NC(=O)Cn2c(=O)n(CCC(=O)NCc3ccc4c(c3)OCO4)c(=O)c3ccccc32)c(C)c1	x	i	x	x	x	i
Cc1c(C(=O)NC2=NCCS2)cccc1[N+](=O)[O-]	-2.7	i	-6.5%	-1.3%	1.9	u
COc1ccc(-c2nc3cc(NC(=O)COc4ccccc4C)ccc3o2)cc1	x	i	x	x	x	i
CC1CCc2c(sc3nc(C(C)(C)C)nc(N4CCN(C(=O)CCl)CC4)c23)C1 (stereo unspecified)	-0.8	u	5.17µM*	14.6µM*	-10.2	u
Cc1csc(NC(=O)c2cc3c(s2)CCCC3)n1	-10.6	i	9.5%	-8.4%	13.7	i
